FLuc inh = Firefly luciferase inhibition profiling of diverse chemical library using quantitative high-throughput screening | Luciferin 4-monooxygenase (Photinus pyralis), P08659 | purified P. pyralis luciferase, luminescence, biochemical | Potency, µM (highest dose often 115 µM), hits mostly inhibitors | hit rate 2.5% among 76,000; note: nearly all actives have a fitted effect of over 65% in size
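Inhibitors were tested against purified firefly luciferase in a biochemical, low-substrate format (both substrates at 10uM) and luminescence measured with a CCD imager.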
NPR1 antag = Natriuretic polypeptide receptor (hNpr1) antagonism - Primary qHTS; Atrial natriuretic peptide receptor 1 (Homo sapiens), P16066; HEK293 hNpr1 GloSensor cGMP, ANP-stimulated luminescence; Potency, µM (titrated, usually from 46.3 µM), usual class: inhibitors; hit rate 1.6% among 76,000; AID 1347048, 2019; calls by dose curve; note: nearly all actives have a fitted effect of over 60% in size
Target sequence (P16066 whole entry, looked up): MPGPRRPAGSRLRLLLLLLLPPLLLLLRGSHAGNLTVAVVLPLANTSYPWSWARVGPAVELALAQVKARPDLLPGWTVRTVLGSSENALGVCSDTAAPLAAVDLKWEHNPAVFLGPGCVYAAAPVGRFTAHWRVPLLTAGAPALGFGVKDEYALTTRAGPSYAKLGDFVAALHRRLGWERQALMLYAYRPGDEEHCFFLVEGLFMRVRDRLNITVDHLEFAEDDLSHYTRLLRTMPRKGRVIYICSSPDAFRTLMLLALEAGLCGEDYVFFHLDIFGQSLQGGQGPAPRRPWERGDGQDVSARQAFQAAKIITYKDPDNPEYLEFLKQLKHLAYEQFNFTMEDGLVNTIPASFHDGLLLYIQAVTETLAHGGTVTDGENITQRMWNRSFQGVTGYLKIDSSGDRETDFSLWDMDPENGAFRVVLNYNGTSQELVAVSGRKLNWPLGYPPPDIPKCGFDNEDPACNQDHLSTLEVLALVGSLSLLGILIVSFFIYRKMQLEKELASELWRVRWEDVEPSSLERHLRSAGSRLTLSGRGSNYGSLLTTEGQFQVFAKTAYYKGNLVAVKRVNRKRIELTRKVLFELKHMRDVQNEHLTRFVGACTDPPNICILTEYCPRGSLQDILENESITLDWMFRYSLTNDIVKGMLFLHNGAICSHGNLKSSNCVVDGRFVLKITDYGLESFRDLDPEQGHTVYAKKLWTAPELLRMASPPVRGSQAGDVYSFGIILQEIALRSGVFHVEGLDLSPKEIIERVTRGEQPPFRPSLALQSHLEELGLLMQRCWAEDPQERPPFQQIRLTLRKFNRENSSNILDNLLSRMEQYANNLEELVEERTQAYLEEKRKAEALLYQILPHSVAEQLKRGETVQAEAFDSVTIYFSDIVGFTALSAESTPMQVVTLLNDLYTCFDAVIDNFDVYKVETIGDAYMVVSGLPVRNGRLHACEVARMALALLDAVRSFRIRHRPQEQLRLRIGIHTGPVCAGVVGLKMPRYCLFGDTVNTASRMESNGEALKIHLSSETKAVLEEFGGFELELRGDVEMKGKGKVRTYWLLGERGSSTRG
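Compound pre-incubated 30 min at room temperature on GloSensor-loaded HEK293 cells stably carrying hNpr1 and the pGS-40F cGMP biosensor. Stimulation uses hNppA at 0.1 nM final; luminescence is taken at baseline and 20 min post-agonist.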
SNCA expr inh = Primary qHTS assay for inhibitors of alpha-synuclein gene (SNCA) expression. HEK-293 SNCA-luciferase knock-in, luminescence, 24 h. hit rate 0.17% among 140,000. Potency, µM (highest dose often 57.2 µM), most hits filed as inhibitors; note: nearly all actives have a fitted effect of over 45% in size
SNCA viab count = GF-AFC viability counterscreen for inhibitors of alpha-synuclein gene (SNCA) expression; HEK-293-SNCA-luc viability, GF-AFC fluorescence, 24 h; Potency, µM (doses to about 57.1 µM), actives largely listed as cytotoxic; hit rate 0.12% among 150,000; note: nearly all actives have a fitted effect of over 30% in size
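Cytotoxicity counterscreen: after 24 h compound treatment of genome-edited SNCA-luciferase HEK-293 cells, live-cell protease substrate GF-AFC read by fluorescence after 30 min; activity scaled between DMSO (0%) and medium-only (-100%), curves Hill-fitted.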
HEK293 tox = Cytotoxic Profiling in HEK 293 Cell Line of Diverse Libraries Using Quantitative High-Throughput Screening | hit rate 6.6% among 94,000 | Potency, µM (series often up to 115 µM), most hits filed as inhibitors | HEK 293 viability, ATP luminescence (CellTiter-Glo), 48-72 h; note: nearly all actives have a fitted effect of over 60% in size
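Read-out: CellTiter-Glo ATP luminescence. Cells: HEK 293, 250 cells/well. Exposure: 48 or 72 hr, 37 degree Celsius.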
NIH3T3 tox = Cytotoxic Profiling in NIH 3T3 Cell Line of Diverse Libraries Using Quantitative High-Throughput Screening; NIH 3T3 viability, CellTiter-Glo ATP luminescence, 48-72 h; AID 1345082, 2018; Potency, µM (titrated, usually from 96.7 µM), usual class: inhibitors; hit rate 4.3% among 94,000; note: nearly all actives have a fitted effect of over 55% in size
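Cytotoxicity is measured as loss of cellular ATP: NIH 3T3 cells (400/well) are exposed to compound for 48 or 72 hr at 37 °C, then CellTiter-Glo luminescence is imaged after 10 min at room temperature.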
Hits are given with their value; n = inactive; u = inconclusive; x = no result given; ! = a repeat was not active; [ ] = remark or other dose. Compounds with a hit are over-represented: about 7.4% of the library has one in this group of screens. Unless noted, calls come from the whole dose curve; as a rule, active = well fitted curve in the direction sought with a large enough effect; inconclusive = small, poorly fitted or top-dose-only effect, or another doubt; inactive = no such curve, though single readings can be large; an effect the other way counts as inactive or inconclusive.

SMILES	FLuc inh	NPR1 antag	SNCA expr inh	SNCA viab count	HEK293 tox	NIH3T3 tox
COc1ccc(C(=O)Nc2ccc(-c3noc([C@@H]4CCCN4Cc4cnc5ccccc5c4)n3)cn2)cc1	u	13µM	u	u	22µM	28µM
CCc1nc2c(c(-c3ccc(O)cc3)n1)CCN(C(=O)NC1CCCC1)CC2	x	x	n	n	u	n
COc1ccc2ccc(OCc3nc(C(=O)N4CCCC(C)(CO)C4)co3)cc2c1 (stereo not given)	u	11µM	u	u	u	u
Cc1ccc(C(=O)N2CCC(CCC(=O)N3CCCCC3)CC2)cc1	28µM	n	n	n	u	n
COc1ccc(C(=O)N[C@@H]2CN(Cc3ccccc3)C[C@H]2CN(C)C)cc1	x	x	u	n	5.6µM	u
CC(C)CNC(=O)c1cc(C2CC2)nc2c1c(C1CCCN1)nn2C (stereo not given)	x	x	n	n	n	n
COc1cc(-c2onc(C)c2C(=O)N(C)Cc2ccccc2)cc(OC)c1OC	n	n	n	n	u	u
O=C(Cn1c(SCc2ccccc2F)nc2cccnc21)Nc1ccc(F)c(Cl)c1	x	x	u	n	x	x
O=C1N(CCc2ccccc2)c2ccccc2C12CCN(Cc1ccncc1)C2 (stereo not given)	n	u	n	n	35.5µM	35.5µM!
Cc1nn(-c2ccccc2)c2c1C(C(C)C)N(C1CN(C(=O)C3CC3)C1)C2=O (stereo not given)	x	x	x	x	n	n
CCOC(=O)[C@H]1C[C@]2(CCCCN(CCOC)C2=O)N(C(=O)Cc2cccs2)[C@H]1c1ccco1	x	x	x	x	79.4µM	u
O=C(c1ccco1)N1CCC[C@H](n2c(=O)n(CC3CC3)c3cccnc32)C1	n	n	n	n	u	n
COCCN1CCN(C[C@@H]2C=C(C)[C@H](Cc3nnc(C)o3)C[C@H]2C(C)C)CC1	n	n	n	n	89µM	u
COc1ccc(OC)c(CN2CCNc3cc(Nc4ccccc4)ncc3C2)c1	22µM	n	n	u	u	35µM
Cc1ccc(-c2ccccc2CN2CCC(C(=O)NCCc3ccccc3)CC2)cc1Cl	x	x	n	n	40µM!	25µM
O=C(NCc1ccc(F)cc1F)c1ccc(N2CC3CC(C2)[C@H]2CCCC(=O)N2C3)nc1 (stereo not given in full)	n	n	n	n	n	28.2µM
COCC1CN(C)CC12CCN(C(=O)c1cc(Cl)ccc1OC)CC2 (stereo not given)	n	n	n	n	u	n
Cc1ccc(-c2ncc(NC(=O)c3cccs3)cn2)cc1	u	n	n	n	n	n
Cc1ncc(CN2CCCC2C(=O)Nc2ccc(-c3cccc(F)c3)cc2)n1C (stereo not given)	n	n	n	n	20µM	u
COc1cccc(OCc2nc3c(n2Cc2ccccc2)C(=O)N(CC2CCOCC2)CCN3)c1	n	n	n	n	u	u
Cc1ccc(C2Cn3nnc(-c4nc(-c5cccnc5)no4)c3CO2)c(C)c1 (stereo not given)	n	n	n	n	u	16µM
Cc1ccc(S(=O)(=O)N2CCCC(Cn3cnc4cccnc43)C2)cc1F (stereo not given)	n	n	n	n	n	n
CCc1nc2c(c(-c3ccc(OC)cc3)n1)CN([S+](=O)([O-])c1cccc(OC)c1)CC2	x	x	n	n	n	28µM
CC(C)CC(=O)Nc1n[nH]c2c1CN(C(=O)C1CCN(C)CC1)C2(C)C	x	x	0.54µM	u	x	x
OC1(c2csc(CN3CCc4ccccc4C3)n2)CCN(CC2CCCCC2)CC1	n	n	n	n	u	u
SMILES	FLuc inh	NPR1 antag	SNCA expr inh	SNCA viab count	HEK293 tox	NIH3T3 tox
CCOc1ccc(NC(=O)c2cc(-c3ccc[nH]3)n[nH]2)cc1	7.1µM	n	n	n	n	n
Cn1nccc1C(=O)NC1CCCN(c2cc(-c3ccc(Cl)cc3)[nH]n2)C1 (stereo not given)	u	n	n	n	u	u
COc1ccc(CN2CCC(O)(c3csc(CN4CCN(C)CC4)n3)CC2)cc1	n	n	n	n	100µM	89µM
COC(=O)c1c(S(=O)(=O)N2CCCCCCC2)sc2c1CCN(C(=O)C1CC=CCC1)C2 (stereo not given)	n	n	n	n	45µM	u
COc1ccccc1N1CCN(C2CCCN(C3CCN(Cc4ccccc4)CC3)C2)CC1 (stereo not given)	n	n	n	n	u	u
CC(C)CC(=O)NC1CCN(c2cn[nH]c(=O)c2)CC1	n	n	n	u	n	n
Cc1nc(-c2ccc(Cl)cc2)n(Cc2ccc(F)cc2)c(=O)c1CCO	n	n	n	n	20µM	u
O=C(NC1CCN(Cc2ccc(-c3ccsc3)cc2)C1)c1ccccc1 (stereo not given)	x	x	n	u	44.7µM	u
Cc1noc2c(NCCCn3ccnc3)cc(-c3cccs3)nc12	n	n	n	n	u	u
COc1cc(CN(C)C(=O)c2c(C)noc2-c2cccc(F)c2)cc(OC)c1OC	n	n	n	n	45µM	u
COc1cc2c(cc1OC)C1CC(=O)C(CC(C)C)CN1CC2 (stereo not given)	x	x	n	n	x	x
O=c1n(CC2CC2)nc2n1CCN(S(=O)(=O)Cc1ccccc1)CC2	x	x	n	n	n	n
Cc1oc(-c2ccccc2Cl)nc1CS(=O)CC(=O)N1CCN(c2cccc(C(F)(F)F)c2)CC1 (stereo not given)	x	x	12.6µM	u	x	x
CN(CC[C@H]1CN(C(=O)c2cccs2)CC[C@H]1CC(=O)O)c1ccccc1	n	n	n	n	n	n
O=C(NCc1nnc2c(-c3nc(C4CC4)no3)cccn12)c1nccc2ccccc12	n	n	n	n	u	45µM
COc1ccc(Nc2cc3c(cn2)CN(Cc2ccncc2)CCN3)cc1OC	n	n	n	n	u	u
COc1ccccc1C(=O)N1CC(Oc2ccc(F)cc2C)C1	n	n	n	n	71µM	u
Cn1cc(C(O)c2nc(Nc3ccc(OC(F)(F)F)cc3)n[nH]2)cn1 (stereo not given)	n	n	n	n	112µM	u
O=C(c1cc2n(n1)CC(c1ccc3c(c1)OCO3)OC2)N1CCN(c2ccccc2)CC1 (stereo not given)	n	u	u	n	u	u
CNC(=O)c1cccc(-c2cnc(Nc3cccnc3)c3c2CCO3)c1	25.1µM	n	n	n	u	u
